# Among all 69,000 compounds or so, about 8,600 (12%) showed an effect of 50% or more. The sample as a whole holds a higher share of strong results than the screen did.
# Test system: Plasmodium berghei
# Experiment: Screen against P. berghei liver stage (PbLuc), transformed with Luciferase, at 10uM
# Type: functional, HepG2
# Settings: tested at 10 uM
row,Compound,INHIBITION [%]
1,CCNC(=O)N1CCC(NC(=O)NCCc2cc3ccccc3o2)C1 (stereo not given),-43.8
2,CCCC(=O)Nc1ccc(CC(=O)N(C)CCc2cn[nH]c2)cc1,17.3
3,CC(C)CN1Cc2c(C(=O)NC3CC3)ncn2-c2ccccc2S1(=O)=O,50.9
4,Cn1ccnc1C(=O)NCc1cc(=O)n2c(n1)CN(CC1CC1)CCC2,4.02
5,CC(=O)CN1CCC2(CC1)c1ccccc1[C@@H](N1CCSCC1)[C@@H]2O,22.3
6,N#Cc1ccc(S(=O)(=O)NC(=O)c2ccc3c(c2)COC3)cc1,6.61
7,CCNC(=O)C1CN(Cc2c(-c3cc(C)on3)nn(C)c2Cl)CCO1 (stereo not given),43
8,COc1ncccc1CNCc1c(C(C)C)nn(C)c1Cl,21.7
9,Cc1cc(C(=O)N2CCN(C)CC2)nn1CC(=O)NCc1ccccn1,1.95
10,O=C1CC(c2ccccc2)C2(CCN(C(=O)c3ccncc3F)CC2)N1 (stereo not given),32.2
11,Cc1ccc(CNCc2ccc(N3CCC(CO)CC3)nc2)c(C)c1,58.7
12,Cc1ccc(C(=O)N2CCn3cc(CN4CCCCC4)nc3C2)o1,17.4
13,CCNC(=O)c1ccnc(NCC2COc3cc(OC)ccc3C2)c1 (stereo not given),51.6
14,CN1C[C@@H]2CN(C(=O)NCc3ccccc3)CCC[C@]2(C(=O)O)C1,5.63
15,CC(C)N(C)C(=O)c1ccc(CNc2ccncc2Cl)cc1,97.1
16,COCCNc1c(-c2ccc(C)cc2)c(=O)c1=O,25.3
17,CC(=O)N1CCN(C(=O)CN2CCCC2c2c(C)nn(C)c2C)CC1 (stereo not given),50.1
18,CS(=O)(=O)NCCN1CCSCC1c1ccc(Cl)cc1 (stereo not given),-3.39
19,CN(Cc1noc(C2CC2)n1)C1CCN(CCn2cccn2)C1 (stereo not given),-45.6
20,CCOc1cc(Cl)ccc1CNC(=O)c1ccc(=O)n(C)c1,39.3
21,CNC(=O)Cc1nc(CNc2ccc(SC)c(F)c2)cs1,80.7
22,CC1CCN(CCNC(=O)C(C)n2cncn2)CC1 (stereo not given),22.3
23,Cc1csc(CN2C[C@@H]3CN(S(C)(=O)=O)CCO[C@@H]3C2)n1,33.1

row,Compound,INHIBITION [%]
1,O=S(=O)(NC1CCC12CCN(CC1CC1)CC2)c1ccccc1 (stereo not given),26
2,Cc1cn2c(=O)c(-c3ccnc(N(C)C4CCCCC4)n3)cnc2s1,90.1
3,COc1ccc(CC(=O)NC(CC(=O)O)c2ccc(F)cc2)cc1OC (stereo not given),29
4,OCCN1CCC(c2csc(Nc3cnccn3)n2)CC1,0.825
5,CCOCCN1CCN([C@@H]2c3ccccc3C3(CCNCC3)[C@H]2O)CC1,29.4
6,CC1CN(C)CCN1C(=O)c1cnn(-c2ccc(Cl)cc2)c1 (stereo not given),66.1
7,Cc1ccc(S(C)(=O)=O)cc1NCC(=O)NCCC1=CCCCC1,-50.7
8,CO[C@@H]1CO[C@@]2(CCCN(S(=O)(=O)c3ccccc3)C2)C1,40.4
9,CCSCc1cccc(NC(=O)N(C)Cc2ncnn2C)c1,59.7
10,O=C1N(CC2CCC2)CCCC12CCN(S(=O)(=O)c1cccnc1)C2 (stereo not given),-21.8
11,CCN(CC)[C@@H]1CN(C(=O)c2ccnnc2)[C@@H]2CCCO[C@H]12,-62.8
12,Cc1nc(Cn2c3c(ccc2=O)CCN(CC2CC2)CC3)cs1,-8.85
13,O=C(Cc1ccc(F)cc1F)NCC(=O)Nc1ccccn1,45
14,O=C(c1cnc2n1CCCC2)N1CCCC1,66.1
15,CC(=O)OC1CN(c2nc3c(C(F)(F)F)cccc3s2)C1,-107
16,Cn1ccc2c(NC(=O)Cn3ncc4c(c3=O)CCCC4)cccc21,74.1
17,CC(C)N(CCO)C(=O)C1CCC(=O)N(CCc2cccc(F)c2)C1 (stereo not given),56.6
18,NC(=O)CCC1CCCN(c2ccc3c(Cl)ccnc3c2F)C1 (stereo not given),38
19,CC(C)c1nnc(NC(=O)c2cccc(OCC(F)(F)F)n2)[nH]1,-38.6
20,COc1ccc(N2CCN(C(=O)COc3nccc(C)n3)CC2)cc1,36.8
21,Cc1cccc(OCCCN2CCC(N(C)Cc3noc(C)n3)C2)c1 (stereo not given),1.75
22,N#Cc1ccnc(SCC2CN=C(N3CCOCC3)S2)c1 (stereo not given),52.6
23,CS(=O)(=O)N1CC[C@H]2C[C@@H](C(=O)N3CCOCC3)O[C@@H]2C1,25.4

row,Compound,INHIBITION [%]
1,COC(=O)CCC(=O)N1CCC2(CN(Cc3ccc(Cl)cc3)C2)C1,-26.1
2,CC(C)(CO)Nc1cc(-c2ccccc2)ncn1,29.3
3,CC1(C)OCC(CNC(=O)c2cnn(-c3cccc(Cl)c3Cl)c2N)O1 (stereo not given),-101
4,CSCCC(=O)N1CCCC(n2ccnc2)C1 (stereo not given),-6.14
5,N#CC1CCN(C(=O)NCCc2ccc(Cl)s2)CC1,-7.31
6,CC(=O)N1CCCC(c2ccc(N3CCOCC3)cn2)C1 (stereo not given),-4.51
7,COCCN(Cc1ccoc1)S(=O)(=O)c1ccc(F)c(C)c1,0.348
8,CCc1ccc2nc(-c3cnn(C)c3)cc(C(=O)N3CCCC3)c2c1,7.3
9,COCCn1/c(=N\C(=O)CN(C)S(C)(=O)=O)sc2cc(OC)ccc21,2.29
10,CN1[C@H](Cn2cncn2)C[C@@H]2CN(Cc3cccc(C#N)c3)CC[C@@H]21,20.1
11,O=C(CCCc1cccs1)N1CCC(N2CCNC2=O)CC1,70.8
12,CC(C)CN1C(=O)CO[C@@H]2CN(C(=O)N(C)C)C[C@H]21,29
13,CN1C(=O)C2(CCN(S(C)(=O)=O)CC2)c2cc(F)ccc21,17.7
14,COc1cccc(COCC(=O)N2CCCC(c3ccn[nH]3)C2)c1 (stereo not given),45.7
15,Cc1csc2ncc(-c3ccnc(NC4CCOCC4)n3)c(=O)n12,-9.27
16,CCn1cnnc1CNC(=O)N1CCC(OCc2ccccc2)CC1,23.4
17,O=C1CC2(CCN(Cc3cccnc3)C2)CN1c1ccc2c(c1)OCO2 (stereo not given),22.9
18,Cc1cc(C)n(CC2CN(Cc3nc(C4CC4)no3)CCO2)n1 (stereo not given),-27.8
19,CC(=O)Nc1ncc(S(=O)(=O)Nc2ccccc2F)s1,15.9
20,CCc1noc(CNC2CCCN(Cc3noc(C4CC4)n3)C2)n1 (stereo not given),-6.14
21,c1ccc(Cc2nnc(CN3CCOC(Cn4cccn4)C3)o2)cc1 (stereo not given),19.4
22,O=C(Cc1cccc(O)c1)N1CCCC(O)(CN2CCOCC2)CC1 (stereo not given),6.26
23,CCc1nnc(N[C@H](C)c2cccc(OC)c2)o1,8.48

row,Compound,INHIBITION [%]
1,O=C1C(Nc2nccn3cnnc23)CCCN1c1ccccc1Cl (stereo not given),24.3
2,CN(Cc1ncnn1C)C(=O)Nc1ccc(OC(F)F)cc1,21.2
3,Cn1cc(C(=O)N2CC[C@@H]3[C@@H]2CCN3c2ncc(F)cn2)cn1,2.4
4,Cc1noc(C(C)C)c1C(=O)NCc1cccc(N(C)C)c1,6.14
5,O=C(c1ccc2nccn2c1)N1CCCC1c1noc(C2CC2)n1 (stereo not given),52.3
6,COC(=O)N1CCC(NC(=O)c2cc(S(N)(=O)=O)ccc2C)CC1,14.6
7,COc1ccccc1NC(=O)N(CCO)Cc1ccsc1,77.6
8,CS(=O)(=O)N1CCO[C@@H]2CN(Cc3ccncc3)C[C@@H]2C1,18.5
9,Cc1cc(C2CCCCN2C(=O)CN2C(=O)OC(C)(C)C2=O)no1 (stereo not given),47.2
10,COc1cc(N2CC[C@@H](OC)[C@@H]2Cc2ccccc2)ncn1,-30
11,CCN1CCCC1(C)c1nc(C)cc(N)n1 (stereo not given),-2.09
12,CCn1ncc2c1CCCC2NCc1ccccc1N1CCOCC1 (stereo not given),56.4
13,Cc1ccc(-c2cc(N)c(=O)n(CC(=O)NCC3CCCCC3)n2)s1,39.2
14,CCN(CC)C(=O)CN(C)Cc1nc2c(cnn2C)c(=O)[nH]1,37.2
15,Cc1cc(NCCCc2c(C)noc2C)nc(N)n1,35
16,CCN(CC)C(=O)Cn1cc(C(=O)NCCc2nc(C)c(C)s2)nn1,39
17,O=C(c1ccccc1)N1CC[C@H]2C[C@@H](c3nccs3)O[C@@H]2C1,-22.5
18,Cc1cc(NC(=O)CCn2cncn2)no1,44.3
19,CC1(C)CC(C(=O)N2CCC3(CCC(=O)N(C4CC4)C3)CC2)CCO1 (stereo not given),53.3
20,O=C(c1ccco1)N1CC[C@@H]2O[C@@H](COCCN3CCCC3)CC[C@@H]21,83.5
21,CCc1csc(CNc2nc3c(s2)c(C)nn3C)n1,65.7
22,CC(=O)N1CCCC1c1nnn2cc(NCc3cccnc3)ccc12 (stereo not given),-15.3
23,COc1cc(C(=O)N(Cc2cnn(C)c2)C(C)C)ccc1OC(C)C,27.8

row,Compound,INHIBITION [%]
1,Cn1cnc(S(=O)(=O)N2CCCC2c2cnccn2)c1 (stereo not given),22
2,O[C@H]1CN(Cc2cc3ccccc3o2)CC[C@@]12CCCO2,15.9
3,Cc1ccc(OCC(=O)NC2(C#N)CCSCC2)cc1C,41.4
4,Cc1occc1CN(C)C(=O)Nc1ccc(=O)n(C)c1,44.3
5,CCc1nnc2n1CCN(C(=O)c1cnn(C)c1C1CC1)C2,53.9
6,Cc1n[nH]c(C)c1C1CCCN1C(=O)NCC(=O)NC(C)(C)C (stereo not given),43.3
7,O=C1NCC2=Nc3ccccc3NC(c3ccc(O)cc3)C12 (stereo not given),-72.4
8,Cc1cc(C)n(-c2ccc3nnc(C)n3n2)n1,-14.9
9,CN(C)c1ncc(-c2cccc(C(N)=O)c2)c(C2CNCCO2)n1 (stereo not given),17.3
10,Cn1cnc2c1C(C(=O)N1CCOCC1)N(C(=O)c1ccccc1)CC2 (stereo not given),-31.6
11,Cc1cnn(CC2CN(CC(=O)NCc3ccco3)CCO2)c1 (stereo not given),11.2
12,c1ccc(-c2nnc3n2CCN(Cc2ccc4c(c2)OCCO4)C3)cc1,33.7
13,CCOc1ncccc1NC(=O)NC1CCCN(S(C)(=O)=O)C1 (stereo not given),-2.19
14,Cc1csc(N2CCCN(C(=O)Cc3cccs3)CC2)n1,14.4
15,CCCOc1ccc(CNc2cncc(-n3cccn3)n2)cc1,82.6
16,CC(C)N(Cc1ccccc1)C(=O)c1cc(C2CCCN2C)ccn1 (stereo not given),-18.9
17,O=c1ccc2c(n1Cc1cccnc1)CCN(Cc1ccoc1)CC2,-110
18,CCc1nc(Cn2c(=O)n(C)c3ccccc32)no1,45.2
19,O=C(CN1CCCCC1Cn1cncn1)NCCc1ccc(F)cc1 (stereo not given),43.4
20,CC(C)(C)c1cnc(CN2CCCCC2Cn2cccn2)o1 (stereo not given),14.4
21,O=C(Cc1cn2ccccc2n1)N1CCCC(n2ccnc2)C1 (stereo not given),-43.6
22,CN(Cc1ccccc1)CC(O)Cn1cnc2cc(F)ccc2c1=O (stereo not given),-8.7
23,Cn1nc2c(cc1=O)CN(Cc1nc(N)c3ccccc3n1)CC2,57.7

# Source: ChEMBL document CHEMBL4513216, “Probing the Open Global Health Chemical Diversity Library for Multistage-Active Starting Points for Next-Generation Antimalarials” (ACS Infect Dis, 2020)
